About 83,000 compounds went through this panel and 20% of them were active in at least one assay; those are over-represented in the sample as a whole.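 Method: cells in 96-well plates; compound added at one concentration; 48 h incubation; percent growth measured; values under 10 scored active.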 Values without a mark were called inactive. Calls of active or inactive are those of the source.

Test systems include NCI-H23 lung; NCI-H226 lung; NCI-H322M lung; HOP-62 NSCLC; NCI-H460 lung; HOP-92 NSCLC; NCI-H522 lung; 786-0 renal; COLO 205 colon; DU-145 prostate; K-562 leukemia; MALME-3M melanoma; MDA-MB-231 breast; RXF 393 renal; SF-268 CNS; SF-295 CNS; SF-539 CNS; UACC-257 melanoma; M14 melanoma; A549/ATCC NSCLC.
Assay in all cases: NCI-60 one-dose screen, 48 h (100 = growth as untreated, 0 = no growth, -100 = all killed)
What all share (details): 10 µM unless noted

Take `CC(C)C1=CC2=C(C=O)C[C@@H]3[C@](C)(CCC[C@@]3(C)C(=O)OCC#CCN3CCCC3)[C@H]2CC1`: the growth was 62.2% in the assay on NCI-H23 lung; 75.7% in the assay with NCI-H226 lung; 96.2% with NCI-H322M lung; 84.9% in the assay on HOP-62 NSCLC; 76.8% in the assay on NCI-H460 lung; 45.9% in the assay with HOP-92 NSCLC. Moreover, the growth with NCI-H522 lung is 59.9%; in the assay on 786-0 renal, 75.2%; in the assay with COLO 205 colon it was 86.5%; in the assay with DU-145 prostate, 96.3%; with K-562 leukemia it was 30.8%; in the assay on MALME-3M melanoma, 81.8%. For the same molecule, the growth was 89.3% in the assay with MDA-MB-231 breast; 72.6% in the assay with RXF 393 renal; 86.9% in the assay on SF-268 CNS; 79.7% with SF-295 CNS; 63.9% in the assay with SF-539 CNS; 86.6% in the assay with UACC-257 melanoma. The growth in the assay on M14 melanoma was 75.9%.
Consider `CC(C)(C)NCCC(O)c1cc2c(Cl)cc(Cl)cc2c2cc(C(F)(F)F)ccc12` (centres undefined), for which the growth in the assay with NCI-H23 lung was -78.6% (active); with NCI-H226 lung, -73.8% (active); in the assay with NCI-H322M lung, -54.2% (active); in the assay on HOP-62 NSCLC, -87.1% (active); in the assay with HOP-92 NSCLC it was -62.1% (active); in the assay on NCI-H522 lung, -81.8% (active). Moreover, the growth with A549/ATCC NSCLC is -88.2% (active); in the assay on 786-0 renal, -65.5% (active); with COLO 205 colon, -87.3% (active); in the assay on DU-145 prostate, -95.1% (active); in the assay with K-562 leukemia it was -72.2% (active); with MALME-3M melanoma, -53.3% (active). Moreover, the growth with MDA-MB-231 breast was -74.4% (active); with RXF 393 renal, -95.9% (active); in the assay with SF-268 CNS, -88.6% (active); in the assay on SF-539 CNS, -82.2% (active); with UACC-257 melanoma it was -81.7% (active); with M14 melanoma, -77.4% (active).
In the case of `COc1ccc(C(=O)n2nc(/C=C/c3ccc(O)c(OC)c3)cc2/C=C/c2ccc(O)c(OC)c2)cc1`, the growth in the assay with NCI-H23 lung was 7.96% (active); in the assay with NCI-H226 lung it was 13%; in the assay on NCI-H322M lung, 11.7%; with HOP-62 NSCLC it was 5.2% (active); with HOP-92 NSCLC, -10.7% (active); with NCI-H522 lung it was -6.8% (active). The growth was 3.98% (active) in the assay with A549/ATCC NSCLC; 2.92% (active) in the assay on 786-0 renal; -66.2% (active) with COLO 205 colon; 16.6% with DU-145 prostate; -6.97% (active) in the assay with K-562 leukemia; 3.93% (active) with MALME-3M melanoma. The growth was 12.5% in the assay on MDA-MB-231 breast; -54.8% (active) with RXF 393 renal; 6.45% (active) in the assay with SF-268 CNS; 6.61% (active) in the assay on SF-295 CNS; -24.4% (active) with SF-539 CNS; 0.119% (active) in the assay with UACC-257 melanoma. For the same molecule, the growth in the assay on M14 melanoma was -15.1% (active).
In the case of `COC(=O)c1cc(=O)nc(N/N=C/c2ccco2)s1`, the growth is 106% in the assay on NCI-H23 lung; 97.8% in the assay on NCI-H226 lung; 96.2% in the assay on NCI-H322M lung; 103% with HOP-62 NSCLC; 85.7% in the assay with HOP-92 NSCLC; 103% with NCI-H522 lung. Also, the growth was 107% with A549/ATCC NSCLC; 114% in the assay on 786-0 renal; 116% with COLO 205 colon; 112% with DU-145 prostate; 101% in the assay with K-562 leukemia; 108% with MALME-3M melanoma. For the same molecule, the growth is 117% in the assay with MDA-MB-231 breast; 102% in the assay on RXF 393 renal; 106% in the assay on SF-268 CNS; 108% with SF-539 CNS; 117% in the assay with UACC-257 melanoma; 121% in the assay on M14 melanoma.
With `COc1cc(Nc2nc(N[C@H]3CCCC[C@@H]3N)nc3cc[nH]c(=O)c23)cc(OC)c1`, the growth was 30.2% in the assay with NCI-H23 lung; -13.5% (active) with NCI-H226 lung; 9.42% (active) in the assay on NCI-H322M lung; 47.6% in the assay with HOP-62 NSCLC; -10.1% (active) in the assay on HOP-92 NSCLC; -9.29% (active) in the assay with NCI-H522 lung. In addition, the growth in the assay with A549/ATCC NSCLC is 19.1%; in the assay on 786-0 renal, 40.4%; in the assay on COLO 205 colon, 18.8%; in the assay with DU-145 prostate, 41.7%; in the assay with K-562 leukemia, 24.6%; in the assay on MALME-3M melanoma, 91.6%. In addition, the growth is 38.4% in the assay on MDA-MB-231 breast; 10.9% in the assay on RXF 393 renal; 48.1% with SF-268 CNS; -3.04% (active) in the assay on SF-539 CNS; 7.33% (active) in the assay on UACC-257 melanoma; 40.2% in the assay with M14 melanoma.
`Cc1ccc(S(=O)(=O)NCCNc2nccc(-c3c(-c4ccc(O)cc4)nc4sccn34)n2)cc1`: the growth was 95.1% with NCI-H23 lung; 98.8% in the assay on NCI-H226 lung; 110% in the assay with NCI-H322M lung; 113% with HOP-62 NSCLC; 101% in the assay with HOP-92 NSCLC; 84% in the assay on NCI-H522 lung. Moreover, the growth in the assay with A549/ATCC NSCLC was 94.1%; with 786-0 renal it was 97.3%; in the assay on COLO 205 colon it was 104%; in the assay with DU-145 prostate it was 102%; in the assay on K-562 leukemia, 81.7%; in the assay on MALME-3M melanoma, 95.6%. In addition, the growth is 97.7% with MDA-MB-231 breast; 92.2% in the assay on RXF 393 renal; 95.6% with SF-268 CNS; 107% with SF-539 CNS; 108% with UACC-257 melanoma; 93.3% in the assay on M14 melanoma.
In the case of `CC12CCC3C4(C)COC(c5ccco5)OC4CCC3(C)C1CC(C1=CCOC1=O)O2` (centres undefined), the growth in the assay on NCI-H23 lung is 103%; with NCI-H226 lung it was 101%; with NCI-H322M lung, 98.9%; in the assay with HOP-62 NSCLC it was 105%; with HOP-92 NSCLC it was 100%; with NCI-H522 lung, 109%. Also, the growth with A549/ATCC NSCLC was 107%; in the assay on 786-0 renal it was 93.4%; in the assay with COLO 205 colon, 110%; with DU-145 prostate, 107%; with K-562 leukemia it was 92.6%; in the assay with MALME-3M melanoma, 98.5%. The growth in the assay on MDA-MB-231 breast was 90.2%; in the assay on RXF 393 renal it was 99.3%; in the assay on SF-268 CNS, 98.5%; in the assay on SF-295 CNS, 97.9%; with SF-539 CNS it was 107%; in the assay with UACC-257 melanoma, 110%. For the same molecule, the growth in the assay with M14 melanoma was 98.6%.
